Growth data for 12 compounds are collected here from PubChem BioAssay (NCI).

Molecules are shown by their SMILES. Compounds without any hit were thinned out: in the full panel of roughly 83,000, 20% have a hit.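 Compound tested at a single concentration for 48 hours in 96-well plates; a percent growth value below 10 was scored as active.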 Values without a mark were called inactive. Active and inactive are the calls of the source.

Among the test systems are SK-MEL-2 melanoma; EKVX NSCLC; SN12C renal; UO-31 renal; TK-10 renal; ACHN renal; CAKI-1 renal; A498 renal; CCRF-CEM leukemia; MOLT-4 leukemia.
Holding throughout (test): NCI-60 one-dose screen, 48 h (100 = growth as untreated, 0 = no growth, -100 = all killed)
Holding throughout (details): 10 µM unless noted

As for `C(=N\Nc1ccccn1)/c1ccccn1`, the growth in the assay on SK-MEL-2 melanoma is 48.9%; with EKVX NSCLC, 25.8%; in the assay on SN12C renal, 36.5%; in the assay on UO-31 renal, -10.7% (active); in the assay on TK-10 renal, 17.5%; in the assay with ACHN renal, 14.1%. For the same compound, the growth in the assay with CAKI-1 renal was 10.5%; in the assay with A498 renal it was 22.4%; with CCRF-CEM leukemia, 0.917% (active); with MOLT-4 leukemia it was 18.8%.
As to `CC(=O)C1=C(O)C=C2Oc3c(C(=O)/C=C/c4ccccc4)c(O)c(C)c(O)c3[C@]2(C)C1=O`, the growth in the assay with SK-MEL-2 melanoma is -3.97% (active); with EKVX NSCLC, 36.7%; with SN12C renal it was 23.4%; in the assay on UO-31 renal, 30.7%; in the assay with TK-10 renal, 33.6%; in the assay with ACHN renal it was 48.2%. The growth in the assay on CAKI-1 renal is 46.7%; with A498 renal, 14.3%; in the assay on CCRF-CEM leukemia, 22.1%; in the assay with MOLT-4 leukemia, 32.6%.
With `CS(=O)CCCCCN=C=S` (stereo not drawn), the growth with SK-MEL-2 melanoma is 6.73% (active); in the assay on EKVX NSCLC, 12.8%; with SN12C renal, -17% (active); in the assay on UO-31 renal, 1.81% (active); in the assay with TK-10 renal, -27.7% (active); in the assay with ACHN renal, -45.5% (active). Moreover, the growth with CAKI-1 renal is -15.3% (active); with A498 renal, -25.9% (active); with CCRF-CEM leukemia it was -7.32% (active); in the assay on MOLT-4 leukemia it was -13% (active).
Take `c1ccc(Sc2ncnc3ccccc23)cc1`: the growth with SK-MEL-2 melanoma was 44.3%; in the assay on EKVX NSCLC, 84.2%; in the assay on SN12C renal, 69%; with UO-31 renal, 52.7%; with TK-10 renal it was 96.5%; in the assay on ACHN renal, 90.9%. Further, the growth in the assay on CAKI-1 renal was 65.5%; in the assay on A498 renal, 82%; in the assay on CCRF-CEM leukemia, 48.5%; in the assay with MOLT-4 leukemia, 38%.
Take `CCN(C(=O)CN1CCN(c2cc3c(cc2F)c(=O)c(C(=O)O)cn3CC)CC1)c1nc(-c2ccccc2)cs1`: the growth in the assay on SK-MEL-2 melanoma is -15.3% (active); in the assay with EKVX NSCLC, 21.2%; in the assay on SN12C renal, 2.74% (active); in the assay with UO-31 renal, 12.4%; with TK-10 renal it was 14.6%; with ACHN renal, 8.13% (active). Further, the growth in the assay with CAKI-1 renal is 11.7%; in the assay with A498 renal, -6.64% (active); in the assay on CCRF-CEM leukemia, 14%; in the assay on MOLT-4 leukemia, 11.4%.
With `Cn1c2ccccc2c2c3c(c4c5ccccc5n(CCCCCC#N)c4c21)C(=O)N(O)C3=O`, the growth in the assay on SK-MEL-2 melanoma is 34.5%; with EKVX NSCLC, 88.2%; with SN12C renal, 10.8%; with UO-31 renal, 2.03% (active); in the assay with TK-10 renal, 42.1%; with ACHN renal, -0.622% (active). In addition, the growth in the assay with CAKI-1 renal was -32.3% (active); with A498 renal it was -32% (active); in the assay with CCRF-CEM leukemia, 3.22% (active); in the assay on MOLT-4 leukemia it was 1.13% (active).
As to `O=C1c2cc3c(cc2-c2c1c1cc(Cl)c(Cl)cc1c(=O)n2CCCn1ccnc1)OCO3`, the growth in the assay on SK-MEL-2 melanoma was 22.7%; in the assay on EKVX NSCLC, 35.7%; in the assay with SN12C renal, -4.67% (active); in the assay on UO-31 renal, 1.1% (active); in the assay on TK-10 renal, 34.3%; in the assay with ACHN renal, -6.04% (active). The growth is 11.9% with CAKI-1 renal, -29.9% (active) in the assay with A498 renal, 2.94% (active) in the assay on CCRF-CEM leukemia and -24.9% (active) in the assay with MOLT-4 leukemia.
In the case of `COc1cc(-c2nc3ccccc3s2)ccc1NC(=O)COc1ccc(Cl)cc1`, the growth in the assay on SK-MEL-2 melanoma is 78.5%; in the assay on EKVX NSCLC it was 57.4%; with SN12C renal, 58.6%; in the assay on UO-31 renal, 47.3%; with TK-10 renal, 35.6%; in the assay with ACHN renal, 40%. In addition, the growth in the assay on CAKI-1 renal was 6.38% (active); with A498 renal it was 97.3%; in the assay with CCRF-CEM leukemia, 98.5%; in the assay with MOLT-4 leukemia, 86%.
For the compound `C[C@@H]1CC[C@@H]2[C@@H]1[C@H](OC(=O)/C=C/c1ccccc1)[C@]1(C3CCCCC3)C[C@@H](OC(=O)CO)[C@@]2(C)O1`, the growth is 92.3% in the assay with SK-MEL-2 melanoma; 68.6% in the assay on EKVX NSCLC; 16.6% in the assay on SN12C renal; -51.7% (active) with UO-31 renal; 93.1% in the assay with TK-10 renal; 14.8% in the assay on ACHN renal. The growth in the assay with CAKI-1 renal is 16.4%; in the assay on A498 renal, -31.7% (active); in the assay on CCRF-CEM leukemia, 62.8%; in the assay on MOLT-4 leukemia, 61.6%.
In the case of `COc1ccc(-c2cn3c(-c4ccc(OC)cc4)cnc3c(Oc3ccc4c(C)cc(=O)oc4c3)n2)cc1`, the growth in the assay with SK-MEL-2 melanoma is 49.4%; in the assay on EKVX NSCLC, 50.2%; in the assay with SN12C renal it was 24.5%; in the assay with UO-31 renal, 75%; in the assay with TK-10 renal, 35.7%; in the assay with ACHN renal, 58.1%. Also, the values for the growth with CAKI-1 renal and in the assay with A498 renal were 71.7% and 52.4%, respectively.
In the case of `CN1CCN(Cc2ccc(NC(=O)c3[nH]ncc3Nc3ncnc4[nH]ccc34)cc2)CC1`, the growth with SK-MEL-2 melanoma is -12.3% (active); in the assay with EKVX NSCLC, 13%; in the assay with SN12C renal, 13.3%; with UO-31 renal, 3.55% (active); with TK-10 renal, -61.8% (active); in the assay on ACHN renal, 5.97% (active). The growth was -1.63% (active) in the assay with CAKI-1 renal, -59% (active) with A498 renal, 4.71% (active) in the assay with CCRF-CEM leukemia and -20.9% (active) with MOLT-4 leukemia.
In the case of `COCCOC(=O)C1=C(C)NC(=S)NC1c1ccc2c(c1)OCO2` (stereo not drawn), the growth with SK-MEL-2 melanoma was 93%; in the assay with EKVX NSCLC it was 105%; in the assay with SN12C renal, 104%; with UO-31 renal, 87.8%; with TK-10 renal it was 104%; with ACHN renal, 106%. In addition, the growth in the assay on CAKI-1 renal was 99.8%; in the assay on A498 renal, 96.1%; with CCRF-CEM leukemia it was 104%; with MOLT-4 leukemia, 96.9%.
